# Test results as given in the supplement of paper PMC7156485.
# Where “and” joins values, the source holds several entries; their conditions need not be identical. Equal values may be shown once. Where a name gives a salt, the structure may show the parent alone. ± gives the standard deviation of the averaged measurements.
# What was measured:
# Conditions in all cases: concentration: 10 µM; 24 h
# [1] = system: HCC1569; test: cell number relative to DMSO (% of DMSO); higher = more cells (less growth inhibition / toxicity)
# How it was run: (§1)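 Six fields per well were imaged at ×10 after the cells were fixed in 3.7% formaldehyde and stained with a rabbit anti-H1.0 antibody, an AlexaFluor 647 secondary and DAPI. The HCC1569 and TDF cells had been plated at 800 per well in 384-well plates (RPMI, 10% FBS) and treated in triplicate with compounds at 10 µM for 24 h at 37 °C. The values are the median of replicates of H1.0 nuclear intensity or cell number, as percent of the plate control. Smoothing for positional effects was applied to HCC1569 data.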
# [2] = system: TDF; test: as above
# How it was run: as §1
# [3] = system: TDF; test: H1.0 immunofluorescence intensity relative to DMSO (% of DMSO); higher = stronger H1.0 induction, active = 120 or more
# How it was run: as §1
# [4] = system: HCC1569; test: H1.0 immunofluorescence intensity relative to DMSO (% of DMSO); higher = stronger H1.0 induction, active = 140 or more
# How it was run: as §1
# 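Throughout, for H1.0 immunofluorescence intensity relative to DMSO: TDF is a line of transformed human dermal fibroblasts of mesenchymal origin.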
# 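Throughout, for cell number relative to DMSO: TDF denotes transformed human dermal fibroblasts of mesenchymal origin.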
Structure (SMILES),cell number [1],cell number [2],H1.0 immunofluorescence intensity [3],H1.0 immunofluorescence intensity [4]
CN(C)C(=N)N=C(N)N [Metformin],100,94,95.9 (inactive),101 (inactive)
CC(C)NCC(O)COc1cccc2ccccc12 (centres undefined) [Propranolol],102,106,94.7 (inactive),108 (inactive)
O=C(O)CCCC=CCC1C(O)CC(F)C1C=CC(O)C1Cc2ccccc2C1 (centres undefined),103,103,91.9 (inactive),97.3 (inactive)
Cl.O=C(O)C1=CCCNC1 [Guvacine hydrochloride],97.8,99.1,103 (inactive),91.1 (inactive)
COc1cc2nccc(Oc3ccc(NC(=O)NC4CC4)c(Cl)c3)c2cc1C(N)=O,83.8,94.9,89.2 (inactive),122 (inactive)
COc1c2ccoc2cc2oc(C)cc(=O)c12 [Visnagin],103,102,94.7 (inactive),82.3 (inactive)
CCCCCCCCCCCCCCCCOCC(COP(=O)([O-])OCC[N+](C)(C)C)OC (centres undefined) [1-Hexadecyl-2-methylglycero-3 PC],101,95.4,104 (inactive),102 (inactive)
N#CC(=Cc1ccc(O)c(O)c1)C(=O)NCCCc1ccccc1 [Tyrphostin AG 555],79.8,90.7,88.6 (inactive),107 (inactive)
"COC1C(N(C)C(=O)c2ccccc2)CC2OC1(C)n1c3ccccc3c3c4c(c5c6ccccc6n2c5c31)C(=O)NC4 (centres undefined) [Staurosporine, N-benzoyl-]",66,53.5,82.4 (inactive),108 (inactive)
CN1CCc2ccccc2Cc2[nH]c3ccccc3c2CC1,104,108,92.4 (inactive),100 (inactive)
NC(=O)N1c2ccccc2C=Cc2ccccc21 [Carbamazepine],101 ± 6.6,111 ± 1.5,92.6 (inactive),97 (inactive)
CC(C)(Sc1cc(C(C)(C)C)c(O)c(C(C)(C)C)c1)Sc1cc(C(C)(C)C)c(O)c(C(C)(C)C)c1 [Probucol],102,106,91.9 (inactive),91.8 (inactive)
Cc1cnc(C(=O)O)c[n+]1[O-] [Acipimox],100,108,95.2 (inactive),104 (inactive)
Cn1cnc2c(NC3CCCC3)ncnc21 [N6-Cyclopentyl-9-methyladenine],76.8,98.1,97.3 (inactive),159 (active)
CC(C(=O)O)c1ccc2c(c1)Cc1cccnc1O2 (centres undefined) [Pranoprofen],98.6,94.7,103 (inactive),102 (inactive)
CCCCCC=CCC=CC=CC=CC(O)C(O)CCCC(=O)O (centres undefined),99.8,100,99.2 (inactive),96.6 (inactive)
O=c1cc(-c2ccc(O)cc2)oc2cc(OC3OC(CO)C(O)C(O)C3O)c(C3OC(CO)C(O)C(O)C3O)c(O)c12 (centres undefined) [Saponarin],98.8,89.5,108 (inactive),94.4 (inactive)
N#CC(=Cc1c[nH]c2ccccc12)C(=O)c1ccc(O)c(O)c1 [Tyrphostin AG 808],93.1,100,86.2 (inactive),122 (inactive)
CN(C)CCC=C1c2ccccc2COc2ccc(CC(=O)O)cc21 [Olopatadine],102,106,90.3 (inactive),102 (inactive)
"C[N+](C)(C)CCO.[Cl-] [2-hydroxy-N,N,N-trimethylethanaminium chloride]",101,107,94.9 (inactive),99.5 (inactive)
O=C1Nc2ccccc2C1=C1Nc2ccccc2C1=O [Indirubin],97.2,94.7,105 (inactive),102 (inactive)
CCCC[C@@H](C=O)NC(=O)[C@H](CC(C)C)NC(=O)[C@H](CC(C)C)NC(C)=O,47.1,32.2,160 (active),150 (active)
O=C(O)CN(CCN(CC(=O)O)CC(=O)O)CCN(CC(=O)O)CC(=O)O [Diethylenetriaminepentaacetic acid],95.4,104,95.1 (inactive),94.6 (inactive)
CC(=O)OCC1(O)CC23CCC4c5ccoc5C=CC4(C)C2CCC1C3 (centres undefined) [Kahweol Acetate],103,95.3,105 (inactive),98.9 (inactive)
"CCCCC(C)(C)C(O)C=CC1C(O)CC(=O)C1CC=CCCCC(=O)O (centres undefined) [16,16-Dimethyl-prostaglandin E2]",100,110,94.7 (inactive),109 (inactive)
C[C@@H](O)[C@H]1C(=O)N2C(C(=O)O)=C(SCCN=CN)C[C@H]12.O,101,104,99.9 (inactive),93.3 (inactive)

Structure (SMILES),cell number [1],cell number [2],H1.0 immunofluorescence intensity [3],H1.0 immunofluorescence intensity [4]
"OC[C@@H](O)[C@H]1NC[C@@H](O)[C@H]1O [1,4-Dideoxy-1,4-imino-D-mannitol hydrochloride]",99.9,104,87.9 (inactive),90.9 (inactive)
Cl.O=S(=O)(c1cccc2c(Cl)cccc12)N1CCCNCC1,99 and 96.6,104,103 (inactive) and 93.2 (inactive),105 (inactive) and 97.4 (inactive)
COc1cc2ccc(=O)oc2cc1O [Scopoletin],101,113,101 (inactive),88.9 (inactive)
CCCCCCCCCCCCCCC(=O)O [Pentadecanoic acid],99,92.6,105 (inactive),107 (inactive)
Cc1ccccc1C=CC1=NCCN1.O=C(O)C(=O)O [Metrazoline oxalate],96.3,81,102 (inactive),124 (inactive)
"CCN(NO)C1=CC(=O)C(=O)C=C1 [ET-3,4-dephostatin]",79.5,97.7,94.7 (inactive),151 (active)
CCn1cc(C(=O)O)c(=O)c2ccc(C)nc21 [Nalidixic acid],102,98.7,91.1 (inactive),86.1 (inactive)
"CC1(C)C(=O)N(CCN2CCC(C(=O)c3ccc(F)cc3)CC2)c2ccccc21.Cl [LY-310,762 hydrochloride]",101,94.5,94.2 (inactive),95.7 (inactive)
COc1ccccc1N1CCN(CCCCNC(=O)c2ccc3ccccc3c2)CC1,99.1,111,106 (inactive),97.4 (inactive)
Cc1scc2c1N(C(=O)CN1CCN(C)CC1)c1ccccc1NC2=O.Cl.Cl [Telenzepine dihydrochloride],107,94,99.8 (inactive),104 (inactive)
CC(C=CC1=C(C)CCCC1(C)C)=CC=CC(C)=CC(=O)Nc1ccc(O)cc1 [Fenretinide],51.1,106,97.8 (inactive),181 (active)
COc1ccc2c(c1)c(CC(=O)N1CCOCC1)c(C)n2C(=O)c1ccc(Cl)cc1 [Indomethacin morpholinylamide],105,100,90.6 (inactive),85.5 (inactive)
CC(CSC(=O)c1ccccc1)C(=O)N1CC(Sc2ccccc2)CC1C(=O)[O-].CC(CSC(=O)c1ccccc1)C(=O)N1CC(Sc2ccccc2)CC1C(=O)[O-].[Ca+2] (centres undefined),106,119,93.2 (inactive),95.4 (inactive)
CC(N=C(NC#N)Nc1ccncc1)C(C)(C)C (centres undefined) [Pinacidil],103 ± 2.5,107 ± 6.8,89.4 (inactive),101 (inactive)
CCCCCC=CCC=CCC=CCC=CCCCCCC(=O)O [Adrenic acid (22:4 n-6)],99,107,108 (inactive),99.9 (inactive)
"COC(=O)C1C2CC3c4[nH]c5cc(OC)ccc5c4CCN3CC2CC(OC(=O)c2cc(OC)c(OC)c(OC)c2)C1OC (single isomer, unassigned; (-)) [(-)-Isoreserpine]",98.9,107,102 (inactive),98 (inactive)
Ic1cccc(CSc2nnc(-c3ccncc3)o2)c1 [GSK-3b Inhibitor II],93.5,106,102 (inactive),117 (inactive)
CC12C=CC(=O)C=C1CCC1C2C(O)CC2(C)C1CCC2(O)C(=O)CO (centres undefined) [Prednisolone],100,99.4,84.9 (inactive),115 (inactive)
"Cc1ccc(OCC(O)C(C)NC(C)C)c2c1CCC2.Cl (centres undefined) [ICI 118,551 hydrochloride]",101,104,96.9 (inactive),98.4 (inactive)
CC(C)COCC(CN(Cc1ccccc1)c1ccccc1)N1CCCC1.Cl (centres undefined) [Bepridil hydrochloride],99.7,103,92.8 (inactive),88.7 (inactive)
NCCCCN=C(N)N.O=S(=O)(O)O [Agmatine sulfate],106,98.2,88.7 (inactive),92.4 (inactive)
"CCCCCCCCC=CCCCCCCCC(N)=O [9,10-Octadecenoamide]",98.5,103,94.7 (inactive),102 (inactive)
CN1C(=O)CC(C(=O)O)C1c1cccnc1 (stereo not drawn) [Trans-4-Cotininecarboxylic acid],98.4,100,93.3 (inactive),85.3 (inactive)
O=c1[nH]c(=O)n(C2CCCO2)cc1F (centres undefined) [Ftorafur],104,102,99.6 (inactive),103 (inactive)
CC[C@H](NC(=O)c1c(O)c(-c2ccccc2)nc2ccccc12)c1ccccc1,101,98.3,97.8 (inactive),107 (inactive)
